Screening results (PubChem BioAssay)
A selection: hits, their analogues and other compounds. The true share with any hit is near 2.4%.
D2 PAM-1: D2 dopamine receptor (human) potentiation | 340,000 compounds, 0.34% hits | potentiation, % at 10 µM | HEK293 T-REx D2, calcium flux, EC20 dopamine potentiation;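 active = potentiation over 3 SD above the plate norm, cut at about 30% in these data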; note: 0% is about no effect
Target sequence (P14416 whole entry, looked up): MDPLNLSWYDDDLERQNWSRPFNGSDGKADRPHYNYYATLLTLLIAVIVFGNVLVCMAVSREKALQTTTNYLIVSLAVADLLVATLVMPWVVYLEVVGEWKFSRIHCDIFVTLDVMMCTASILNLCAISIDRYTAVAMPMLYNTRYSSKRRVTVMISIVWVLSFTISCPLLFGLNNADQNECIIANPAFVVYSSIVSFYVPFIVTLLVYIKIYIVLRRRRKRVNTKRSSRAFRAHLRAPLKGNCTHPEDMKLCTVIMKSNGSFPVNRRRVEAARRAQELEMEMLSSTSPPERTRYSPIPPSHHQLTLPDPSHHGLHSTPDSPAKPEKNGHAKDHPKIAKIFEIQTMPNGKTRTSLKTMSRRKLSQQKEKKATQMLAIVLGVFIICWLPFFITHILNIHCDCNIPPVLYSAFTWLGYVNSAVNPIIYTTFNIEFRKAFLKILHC
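Primary screen. Calcium kinetics in induced HEK293 T-REx D2 cells: compound pre-addition 180 s, EC20 dopamine, 180 s more.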
D2 ag-1: activates the human D2 dopamine receptor; AID 624465; activation, % (concentration not given with the values); 360,000 compounds, 0.084% hits; DiscoveRx PathHunter D2 beta-arrestin, luminescence, 90 min; 100% = 57 uM dopamine signal; P14416; in the data active = activation above about 40%
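DiscoveRx PathHunter D2 beta-arrestin cells (2,100/well) attached overnight, then compound-stimulated 90 min at 37 C in HBSS/10 mM HEPES/0.1% Tween-20 buffer; beta-galactosidase complementation read by luminescence after 1 h at ambient temperature. Dopamine 57 uM final (EC100) as control.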
D2 antagonist: D2 dopamine receptor (human) antagonism. P14416. HEK293 TREx D2 cells, calcium flux, dopamine EC80. inhibition, % at 10 µM. 340,000 compounds, 2% hits. AID 485344; in the data active = inhibition above about 30%; inactive = below that, where a call was filed; note: 0% is about no effect
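Antagonism is scored as inhibition of an EC80 dopamine-evoked calcium signal in a force-coupled, tetracycline-inducible HEK293 T-REx D2 line, with compound present 180 s before agonist.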
D2 PAM-2: positive allosteric modulators of human D2 dopamine receptor. P14416. potentiation, % (no concentration beside the values). DiscoveRx D2 beta-arrestin cells, luminescence, 90 min; 100% = 57 uM dopamine signal. 360,000 compounds, 0.23% hits. AID 624464; in the data active = potentiation above about 50%
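D2 cells co-treated with compound plus 50 nM dopamine (EC20) for 90 min at 37 deg C to detect potentiation. Beta-arrestin recruitment was read as enzyme-fragment luminescence after 1 h at ambient temperature. Full response was set by 57 uM dopamine.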
D2 ag-2: D2 dopamine receptor (human) agonism; HEK293 T-REx D2 cells, calcium flux agonist mode; AID 485358; activation, % at 2 µM; 340,000 compounds, 0.53% hits;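 active = activation over 3 SD above normal in the single-dose calcium agonist read, cut at about 30% in these data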; note: 0% is about no effect
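HEK293 Trex D2 cells, tetracycline-induced, o/n 30 C 5% CO2; no-wash Ca dye, RT 30–90 min; 10-cycle baseline, 23 nl cpd added, kinetic Ca read 180 s; agonist hits = positive Ca response.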
Starred values were filed as active, the others as inactive; u = inconclusive; x = no result shown.

SMILES | D2 PAM-1 | D2 ag-1 | D2 antagonist | D2 PAM-2 | D2 ag-2
CCC(O)c1nc2ccccc2n1Cc1cc(C)ccc1C (centres undefined) | 2 | x | x | x | -1
CCOC(=O)N1CCC(NC(=O)c2ccc3c(c2)N(Cc2ccc(F)cc2)C(=O)c2ccccc2S3=O)CC1 (centres undefined) | 4 | x | x | x | 0
CCOc1nc(-c2ccccc2)ccc1-c1noc(-c2ccc(C)cc2)n1 | 6 | x | x | x | -2
CNc1oc(-c2cccs2)nc1C#N | x | 0 | x | 9 | x
OC(CN1CCN(c2ccccc2F)CC1)c1ccc(F)cc1 (centres undefined) | 10 | 9 | 1 | -9 | 0
COc1ccc(-n2c(=S)[nH]c3c(sc(=S)n3-c3ccccc3)c2=O)c(OC)c1 | 37* | -6 | -3 | -30 | 0
Cc1sc(NC(=O)c2ccco2)c(CN2CCCCC2)c1C | -1 | -3 | 3 | -14 | 0
CC(C)CCNC(=O)c1ccc2c(c1)N(Cc1ccccc1F)C(=O)c1ccccc1S2=O (centres undefined) | -2 | x | x | x | 0
COc1ccccc1NC(=O)CSc1nc2c(oc3ccccc32)c(=O)n1-c1ccc(C)cc1 | 12 | x | x | x | 0
Fc1ccc(-n2cc(CNCCc3ccncc3)c(-c3ccccc3Cl)n2)cc1 | -14 | -3 | 31* | -9 | 1
CC1=CC(=O)c2ccccc2C1=O | 5 | 3 | -23 | 22 | -1
Cc1cc2oc(=O)cc(CSc3nnc(-c4cccs4)o3)c2cc1C(C)C | -9 | -3 | 36* | 1 | 0
COc1ccccc1N1CCN(CCCCN2C(=O)c3ccccc3C2=O)CC1 | x | -7 | x | -35 | x
COc1cccc(NC(=O)c2nn(-c3ccc(C)cc3)c(=O)n(C)c2=O)c1 | -12 | x | x | x | 0
Cc1ccccc1OCC(=O)Nc1cccc(C(=O)OCc2cc(=O)n3c(C)csc3n2)c1 | 1 | x | x | x | 1
CC1CC(C)CN(CC(O)COC2CC(C)CC(C)(C)C2)C1 (centres undefined) | x | -5 | x | -24 | x
O=Nc1c(O)ccc2cc(S(=O)(=O)O)ccc12 | x | u | x | 100* | x
CCN(CC)C(=O)NC1CC2CCCC(C1)N2Cc1ccccc1 (centres undefined) | -40 | 3 | 92* | -35 | 0
N#CC1=C(N)NC(SCc2ccc(Br)cc2)=C(C#N)C12CCCCC2 | x | 4 | x | -4 | x
COc1ccccc1NC(=O)Nc1nc(CC(=O)Nc2cc(F)ccc2F)cs1 | -5 | -2 | 14 | 56* | 0
Cc1[nH]c2ccccc2c1/C=N/Nc1ccc([N+](=O)[O-])cc1 | -2 | -12 | 20 | -17 | 22
Cc1ccc(C(=O)NNC(=S)NC(=O)c2ccccc2)cc1 | x | -5 | x | -27 | x
CC(C)N(Cc1ccccc1)C(=O)CC(=O)N(Cc1ccccc1)C(C)C | 35* | -2 | 1 | -11 | 0
Cc1ccc(Cl)cc1NC(=O)CN1C(=O)NC(C)(C2CC2)C1=O (centres undefined) | x | 1 | x | -2 | x
S=C1Nc2ccccc2Sc2ccc(Cl)cc21 | 14 | 0 | -1 | 10 | 0
SMILES | D2 PAM-1 | D2 ag-1 | D2 antagonist | D2 PAM-2 | D2 ag-2
COc1ccc(CCNC(=O)CCNC(=O)c2ccc(Br)cc2)cc1OC | -9 | 0 | -8 | -2 | 35*
COc1ccc(CC(=O)NNC(=O)c2ccc(NC(C)=O)cc2)cc1 | 10 | -4 | 6 | 2 | 1
CCN(CC(=O)Nc1cc(Cl)ccc1C)C(=O)COc1cccc2c1OC(C)(C)C2 | -22 | -3 | 43* | -30 | 1
CC1=C/C(=N\OS(=O)(=O)c2ccccc2)C(C(C)C)=CC1=O | 1 | 49* | 6 | 114* | 0
Cc1cccc(Cn2ncc(Cl)c(Cl)c2=O)c1 | 12 | 0 | -8 | 2 | -1
Cc1ccccc1NC(=O)Cc1nnc(NC(=O)Nc2ccccc2F)s1 | 4 | 3 | 14 | -8 | 1
COc1cccc(OC)c1C(=O)NC(=O)Nc1c(C)cccc1C | 5 | -3 | 32* | -10 | 1
CCOC(=O)C1C(=O)NC(c2ccccc2)=NC1c1cccc(Br)c1 (centres undefined) | 8 | -1 | 55* | -2 | 0
O=C(NC(CO)C(O)c1ccc([N+](=O)[O-])cc1)C(Cl)Cl (centres undefined) | -16 | 4 | 52* | -5 | 2
CC(C)N1C(=O)c2ccccc2C1C(=O)NC1CCCCCC1 (centres undefined) | 31* | -2 | -12 | 5 | -2
Cc1cc(CN2CCC(n3nccc3NC(=O)c3ccccc3Cl)CC2)cc(C)c1O | -19 | -3 | 55* | -20 | 1
CCOc1ccc(CNC(=O)c2cccc(NC(=O)N3CCSc4ncccc43)c2)cc1OC | -3 | x | x | x | 0
Cc1onc(-c2ccccc2)c1C(=O)N(CC(C)C)c1c(N)n(CC(C)C)c(=O)[nH]c1=O | 30* | -2 | x | -4 | x
Fc1cccc(Cl)c1Cn1c(-c2cccs2)nc2ccccc21 | -4 | x | x | x | 1
N#Cc1ccccc1NC(=O)CSc1nnc(N)s1 | x | x | x | x | 1
Cc1c(Cl)cccc1NC(=O)Cc1ccc([N+](=O)[O-])cc1 | -7 | 3 | 45* | 6 | 0
CCc1noc(C)c1C(=O)NNC(=O)c1ccccc1 | -8 | -3 | -11 | 0 | 0
O=C(c1ccc(Br)o1)N1CC=C(c2ccccc2)CC1 | x | 2 | x | -13 | x
COc1ccccc1N1CCN(CCCCCCOc2ccc(F)cc2)CC1 | -48 | -1 | 81* | -30 | 6
c1coc(CNc2nc(-c3ccncc3)cs2)c1 | 32* | 2 | x | 13 | x
COc1cc(OC)cc(C(=O)NCc2cccnc2)c1 | 30* | 0 | -7 | -39 | 1
CCc1ccccc1NC(=O)C(=O)c1cc(C)n(-c2ccccc2F)c1C | -3 | x | x | x | -2
CCN1CCN(C2=CC3=CC(=C(C#N)C#N)CCC3CC2)CC1 (centres undefined) | -33 | 4 | 79* | -11 | 142*
CCOc1ccc(C(=O)Oc2cc(C)[nH]c(=O)c2[N+](=O)[O-])cc1 | 6 | -3 | 15 | -2 | 0
CC(=O)C1CCC2C3CCC4=CC(=O)CCC4(C)C3(Br)C(=O)CC12C (centres undefined) | x | 11 | x | 61* | x
SMILES | D2 PAM-1 | D2 ag-1 | D2 antagonist | D2 PAM-2 | D2 ag-2
CC/C(=N\NC(=O)COc1ccc(Br)cc1)c1ccc(OC)c(OC)c1 | x | -4 | x | -10 | x
CCN(c1ccccc1)c1nnc(NC(=O)Nc2cccc(Br)c2)s1 | 1 | x | x | x | x
Cc1ccccc1CN1c2ccccc2-c2nc(SCC(=O)NCCc3ccccc3)ncc2S1(=O)=O | 8 | x | x | x | x
CC(=O)Nc1ccc(N2C(=O)c3cccc4c(O)ccc(c34)C2=O)cc1 | -8 | 12 | 27 | 18 | 64*
C=CCN1C(=O)/C(=C/c2ccc(O)c(OC)c2)S/C1=N/c1nccs1 | 3 | 10 | -10 | 4 | 45*
O=C(NCc1ccccc1)Nc1cccn(Cc2ccc(Cl)cc2)c1=O | 2 | -7 | -25 | -9 | 0
COc1ccc2c(c1)C(=O)N(c1ccccc1)C(=O)C2 | 31* | -3 | 13 | 20 | 1
